The source of these data is PubChem BioAssay AID686996 (Broad Institute, 2013).

Values joined by “and” are separate entries in the source; they are usually repeats but may differ in a detail not shown here. Equal values may be shown once. Screen size: about 350,000 compounds; about 1,900 (0.54%) were called active.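 The calls were made as follows: active = mean inhibition across replicates at least about 35%, with every replicate also reaching that limit (limit read from the data); inconclusive = only one of the two criteria met; inactive = neither criterion met.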 The sample as a whole holds a higher share of actives than the screen did. Some compounds were tested as several samples or in several runs, with calls that do not always agree.

For the test, the target named is Caspase-6 (Homo sapiens) (UniProt P55212). Briefly: inhibition of CASP6 peptide cleavage – biochemical, VEID-R110 fluorescence, single point, set 2, primary screen (AID 686996).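 Also: 0% = median of neutral control wells and 100% = no fluorescence left.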 The note with it: purified caspase-6, Z-VEID-R110 cleavage fluorescence; at 12.5 µM; stronger effect = higher value.
Caspase-6 (Homo sapiens), sequence (P55212 24-179 limits assumed): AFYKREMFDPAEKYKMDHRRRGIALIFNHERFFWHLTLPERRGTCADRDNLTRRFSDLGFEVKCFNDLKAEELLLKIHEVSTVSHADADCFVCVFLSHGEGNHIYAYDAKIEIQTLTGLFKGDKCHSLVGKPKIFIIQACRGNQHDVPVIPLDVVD
Caspase-6 (Homo sapiens), sequence (P55212 194-293 limits assumed): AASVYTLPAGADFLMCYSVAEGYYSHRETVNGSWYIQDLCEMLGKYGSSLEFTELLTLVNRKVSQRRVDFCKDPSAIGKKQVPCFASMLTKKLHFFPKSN
`CCN=c1sc(C(=O)Nc2ccccc2)c(C)n1CC`: the inhibition is 67.5% (active).

With `C[C@@H]1CCCCO[C@H](CN(C)S(=O)(=O)c2ccc(Cl)cc2)[C@H](C)CN([C@H](C)CO)C(=O)c2cc(NC(=O)NC3CCCCC3)ccc2O1`, the inhibition was -2.73% (inactive).

For `Cc1cc(/C=C2/SC(=O)N(CC(=O)OC(C)C)C2=O)c(C)n1C`, the inhibition is 1.11% (inactive).

Take `CO/N=C(\C(=O)N[C@@H]1C(=O)N2C(C(=O)O)=C(COC(C)=O)CS[C@H]12)c1csc(N)n1` (stereo in doubt): the inhibition is 13.9% (inactive) and 5.09% (inactive) and 37.7% (active).

`Cc1cc(C)c2nc(-c3ccco3)cc(C(=O)O)c2c1`: the inhibition was 42.1% (active).

In the case of `CCN(CC)CCCC(C)n1c2nc(=O)[nH]c(=O)c-2nc2cc(Cl)ccc21` (stereo not drawn), the inhibition was 81.9% (active).

Regarding `Cc1ccc(S(=O)(=O)N[C@H](CO)C(C)C)cc1`, the inhibition is 1.4% (inactive).

For `Cc1ccccc1-c1ccc2c(c1)O[C@@H](CN(C)Cc1ccncc1)[C@@H](C)CN([C@H](C)CO)S2(=O)=O`, the inhibition was 2.69% (inactive).

For the compound `C[C@@H]1CN([C@@H](C)CO)C(=O)c2cc(NS(=O)(=O)c3ccc(Cl)cc3)ccc2O[C@H]1CN(C)S(=O)(=O)c1cn(C)cn1`, the inhibition was -0.705% (inactive).

For the compound `Cc1ccc(NC(=O)OCCNC(=O)c2ccncc2)cc1`, the inhibition is 2.78% (inactive).

With `C[C@@H]1CN([C@@H](C)CO)S(=O)(=O)c2ccc(C3=CCCCC3)cc2O[C@@H]1CN(C)C(=O)CN(C)C`, the inhibition was 0.621% (inactive).

As to `C#CCNc1ccc(C(=O)OCC)cc1`, the inhibition was -1.16% (inactive).

On to `CCOc1ccc(CCNC(=O)Nc2ccccc2)cc1OCC`, for which the inhibition is -1.26% (inactive).

`C[C@@H](O)C#Cc1cnc2c(c1)C(=O)N([C@@H](C)CO)C[C@H](C)[C@@H](CN(C)CC1CCCCC1)O2`: the inhibition is 2.32% (inactive).

Consider `C[C@@H]1CN([C@H](C)CO)C(=O)c2cc(C#CC3CC3)cnc2O[C@@H]1CN(C)Cc1ccccn1`, for which the inhibition is -0.477% (inactive).

Turning to `C[C@@H]1CCCCO[C@@H](CN(C)S(=O)(=O)c2ccccc2)[C@@H](C)CN([C@@H](C)CO)C(=O)c2cc(NS(=O)(=O)c3cn(C)cn3)ccc2O1`, the inhibition was 2.27% (inactive).

For `CC(C)NC(=O)Nc1ccc2c(c1)C(=O)N([C@@H](C)CO)C[C@H](C)[C@H](CN(C)C(=O)NC1CCCCC1)OCCCC[C@@H](C)O2`, the inhibition is 1.72% (inactive).

On to `C[C@H]1CN([C@@H](C)CO)C(=O)Cc2cc(NS(=O)(=O)c3ccccc3)ccc2O[C@@H]1CN(C)Cc1ccc(C(=O)Nc2ccccc2N)cc1`, for which the inhibition is 39.7% (active).

With `COc1cccc(CNC(=O)[C@H]2CCCN2C(=O)[C@H]2CCCN2C(=O)C2CCCCC2)c1`, the inhibition was 5.61% (inactive).

As for `O=C(OCC(=O)N1CCN(c2ccccc2)CC1)c1ccc([N+](=O)[O-])s1`, the inhibition was 22% (inactive).

For the compound `Oc1ccc(/C=N/N(Cc2ccccc2)c2ccccc2)cc1`, the inhibition was -0.437% (inactive).

Regarding `Cc1ccccc1NC(=O)Cn1c(=O)n(CC2CCCO2)c(=O)c2ccccc21` (stereo not drawn), the inhibition is 6.2% (inactive).

With `C[C@@H]1CCCCO[C@H](CN(C)S(=O)(=O)c2cccs2)[C@H](C)CN([C@@H](C)CO)C(=O)c2cc(NC(=O)Nc3ccc4c(c3)OCO4)ccc2O1`, the inhibition was -0.622% (inactive).

For the compound `CC(Oc1ccc2c(-c3ccccc3)cc(=O)oc2c1)C(=O)NC(Cc1c[nH]c2ccccc12)C(=O)O` (stereo not drawn), the inhibition is 5.42% (inactive).

With `C[C@H](O)C#Cc1ccc([C@@H]2[C@H](CO)N3CCCCN(CC4CC4)C[C@@H]23)cc1`, the inhibition is 4.05% (inactive).

For the compound `COC(=O)c1cn(C(=O)c2ccc(Cl)cc2)c2ccccc12`, the inhibition is 0.734% (inactive).

On to `CCC(=O)N1CCC2(CC1)CN(Cc1ccc(Cl)cc1)[C@@H](CO)c1[nH]c3cc(OC)ccc3c12`, for which the inhibition was 1.51% (inactive).

For `N#C[C@H]1[C@@H](c2ccccc2-c2ccccc2F)[C@@H](CO)N1C(=O)C1CCC1`, the inhibition was -2.32% (inactive).

In the case of `CCCCCC(=O)Nc1ccc(S(=O)(=O)Nc2ccc(Cl)nn2)cc1`, the inhibition was 9.99% (inactive).

As for `Cc1noc(C)c1NC(=O)Nc1ccc2c(c1)C(=O)N([C@H](C)CO)C[C@@H](C)[C@@H](CN(C)Cc1ccccc1)O2`, the inhibition is -0.453% (inactive).

With `Cc1oc2c(c1C(=O)N1CCOCC1)C(=O)c1ccccc1C2=O`, the inhibition is 62.8% (active).

`Cc1cc2nc3c(=O)[nH]c(=O)nc-3n(C[C@H](O)[C@H](O)[C@H](O)CO)c2cc1C`: the inhibition was -54.4% (inactive).

On to `COc1ccc(-c2cc(C(=O)NC(Cc3c[nH]c4ccccc34)C(=O)O)c(C)o2)cc1OC` (stereo not drawn), for which the inhibition was 50.7% (active).

Regarding `CC(C)(C)[S@@](=O)N1Cc2cc(C(=O)O)nc(-c3cccc(-c4cccc(F)c4)c3)c2[C@H]1CCO`, the inhibition is -2.52% (inactive).

`COc1ccccc1C#Cc1cnc2c(c1)C(=O)N([C@@H](C)CO)C[C@H](C)[C@@H](CN(C)C(=O)CC1CC1)O2`: the inhibition is -4.85% (inactive).

For `O=C(Nc1cccc(F)c1)c1coc(=O)c(Br)c1`, the inhibition was 51.7% (active).

On to `COc1ccccc1CNc1nc(Nc2ccccc2Cl)c2sccc2n1`, for which the inhibition was -1.14% (inactive).

For `O=C(C[C@H]1CC[C@@H](NC(=O)c2ccncc2)[C@@H](CO)O1)Nc1ccccc1`, the inhibition was 1.11% (inactive).

Consider `O=C(Nc1ccc2c(c1)OCCO2)c1ccoc1`, for which the inhibition is 0.545% (inactive).

With `COc1ccc(S(=O)(=O)Nc2ccc3cn[nH]c3c2)cc1[N+](=O)[O-]`, the inhibition was 9.88% (inactive).

On to `COc1ccc(S(=O)(=O)Nc2ccc3c(c2)CC(=O)N([C@@H](C)CO)C[C@@H](C)[C@@H](CN(C)C(=O)Nc2c(C)noc2C)O3)cc1`, for which the inhibition is 1.08% (inactive).

In the case of `COCCNc1nc(Nc2ccccc2Cl)c2sc(-c3ccccc3)cc2n1`, the inhibition was 35.1% (active).

Regarding `CCCN1[C@H](C(=O)N2CCCCC2)[C@@H](CO)[C@@H]2Cn3c(ccc(-c4ccccc4F)c3=O)[C@@H]21`, the inhibition was 1.71% (inactive).
